Results from PubChem BioAssay (NCI).
About 79,000 compounds went through this panel and 15% of them were active in at least one assay; those are over-represented in the sample as a whole. Active and inactive are the calls of the source. Cut-off read from the data, not from the text of the source: active = growth inhibition above about 70%; inactive = the rest.

Assays:
[1] = NCI Yeast Anticancer Drug Screen. Data for the rad52 strain (AID 147);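 note: 0% = growth of vehicle-treated control cultures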; settings: S. cerevisiae rad52 mutant growth inhibition, stronger effect = higher value
Outline: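 Here a repair-compromised yeast strain receives each compound; its growth is then quantified and normalised to vehicle-only controls.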

[2] = NCI Yeast Anticancer Drug Screen. Data for the wt1 strain (AID 149);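 note: 0% = growth of vehicle-treated wt1 cultures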; settings: S. cerevisiae wt1 strain (SPY 50644) growth inhibition, stronger effect = higher value
Outline: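 wt1 strain grown with compound or vehicle; inhibition taken from the growth difference.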

[3] = NCI Yeast Anticancer Drug Screen. Data for the rad50EPP+ strain (AID 151);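 note: 0% = growth of vehicle-treated control cultures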; settings: S. cerevisiae rad50 mutant strain, stronger effect = higher value
Outline: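 Read-out is yeast growth inhibition relative to vehicle; cells used were the rad50EPP+ strain.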

[4] = NCI Yeast Anticancer Drug Screen. Data for the mgt1 strain (AID 153); settings: S. cerevisiae mgt1 mutant growth inhibition, stronger effect = higher value
Outline: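 Measured: inhibition of mgt1 yeast growth by compound, normalized to vehicle-treated cultures.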

[5] = NCI Yeast Anticancer Drug Screen. Data for the rad50 strain (AID 155);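 note: 0% = growth of vehicle-only cultures of the same strain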; settings: S. cerevisiae rad50 strain growth inhibition, stronger effect = higher value
Outline: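 DNA repair mutant yeast, compound exposure, growth read-out; inhibition is taken relative to vehicle.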

[6] = NCI Yeast Anticancer Drug Screen. Data for the mec2-1 strain (AID 157); settings: S. cerevisiae mec2-1 strain, stronger effect = higher value
Outline: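 Using mec2-1 yeast: add compound, measure growth, express inhibition versus vehicle-treated cultures.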

[7] = NCI Yeast Anticancer Drug Screen. Data for the rad14 strain (AID 159);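 note: 0% = growth of vehicle-treated control cultures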; settings: S. cerevisiae rad14 strain growth inhibition, stronger effect = higher value
Outline: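 DNA repair-defective yeast, compound-exposed; % growth inhibition derived by comparison with vehicle-treated controls.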

[8] = NCI Yeast Anticancer Drug Screen. Data for the sgs1 mgt1 strain (AID 161);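 note: 0% = growth of cultures given vehicle only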; settings: S. cerevisiae sgs1 mgt1 strain, stronger effect = higher value
Outline: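 This yeast growth screen uses a strain with defined DNA-repair lesions; compound-treated growth is compared with vehicle-treated growth.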

[9] = NCI Yeast Anticancer Drug Screen. Data for the CLN2oe strain (AID 163);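 note: 0% = growth of vehicle-only control cultures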; settings: S. cerevisiae CLN2oe strain, stronger effect = higher value
Outline: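 Whole-cell yeast growth assay. A strain engineered for altered cell-cycle control received compound, and inhibition relative to vehicle-treated cultures was recorded.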

[10] = NCI Yeast Anticancer Drug Screen. Data for the cln2 rad14 strain (AID 165);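 note: 0% = growth equal to vehicle treated cultures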; settings: S. cerevisiae cln2 rad14 strain, stronger effect = higher value
Outline: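 Yeast strain cln2 rad14, bearing defects in cell cycle control and DNA repair, serves as the test system; values reflect growth inhibition compared with vehicle.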

[11] = NCI Yeast Anticancer Drug Screen. Data for the bub3 strain (AID 167); settings: S. cerevisiae bub3 mutant strain, stronger effect = higher value
Outline: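 In this screen, a yeast mutant lacking normal mitotic checkpoint function is challenged with compound. Relative growth versus vehicle gives the inhibition value.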

[12] = NCI Yeast Anticancer Drug Screen. Data for the wt2 strain (AID 169);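 note: 0% = growth of vehicle-treated yeast cultures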; settings: S. cerevisiae wt2 strain growth inhibition, stronger effect = higher value
Outline: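 Treated yeast vs. vehicle-treated yeast: growth inhibition determined.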

[13] = NCI Yeast Anticancer Drug Screen. Data for the sgs1 strain (AID 173);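 note: 0% = growth of vehicle-only control cultures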; settings: S. cerevisiae sgs1 mutant, stronger effect = higher value
Outline: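 A genetically defined yeast mutant is incubated with the test compound, and its growth is compared to that of the same strain given vehicle.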

[14] = NCI Yeast Anticancer Drug Screen. Data for the mlh1 rad18 strain (AID 175); settings: S. cerevisiae mlh1 rad18 strain growth inhibition, stronger effect = higher value
Outline: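 Steps: expose repair-defective yeast to compound; measure growth; express inhibition against vehicle-treated controls.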

[15] = NCI Yeast Anticancer Drug Screen. Data for the rad18 strain (AID 177); settings: S. cerevisiae rad18 mutant growth inhibition, stronger effect = higher value
Outline: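 Measured value is growth inhibition of a yeast strain bearing a DNA repair alteration, referenced to vehicle-treated cells.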

[16] = at 5.0 µM (retest, dose inferred, filed as 0.5)
[17] = at 50.0 µM (retest, dose inferred, filed as 5.0)

Measured: growth inhibition

O=C(Nc1ccc(Cl)cc1)OCC#CCCl
active: [3]; at 1.2 µM 76% | [3]; at 3.7 µM 92% | [3]; at 11.0 µM 97% | [3]; at 33.0 µM 98% | [3]; at 100.0 µM 98% | [4]; at 1.2 µM 89% | [4]; at 3.7 µM 96% | [4]; at 11.0 µM 98% | [4]; at 33.0 µM 98% | [4]; at 100.0 µM 98% | [8]; [16] 96% | [8]; [17] 98% | [8]; at 50.0 µM 96.7% | [12]; at 1.2 µM 95% | [12]; at 3.7 µM 98% | [12]; at 11.0 µM 99% | [12]; at 33.0 µM 99% | [12]; at 100.0 µM 99% | [13]; at 1.2 µM 93% | [13]; at 3.7 µM 96% | [13]; at 11.0 µM 98% | [13]; at 33.0 µM 98% | [13]; at 100.0 µM 98%
inactive: [1]; at 1.2 µM 5% | [1]; at 3.7 µM -1% | [1]; at 11.0 µM 15% | [1]; at 33.0 µM 16% | [1]; at 100.0 µM 27% | [2]; at 1.2 µM -1% | [2]; at 3.7 µM 1% | [2]; at 11.0 µM 12% | [2]; at 33.0 µM 10% | [2]; at 100.0 µM 9% | [5]; at 1.2 µM -4% | [5]; at 3.7 µM -9% | [5]; [16] 8% | [5]; at 11.0 µM -6% | [5]; at 33.0 µM 15% | [5]; [17] 7% | [5]; at 50.0 µM 10.9% | [5]; at 100.0 µM 28% | [6]; at 1.2 µM 3% | [6]; at 3.7 µM 3% | [6]; [16] 6% | [6]; at 11.0 µM 4% | [6]; at 33.0 µM 2% | [6]; [17] 18% | [6]; at 50.0 µM 2.65% | [6]; at 100.0 µM 8% | [7]; at 1.2 µM 3% | [7]; at 3.7 µM 12% | [7]; at 11.0 µM -5% | [7]; at 33.0 µM -4% | [7]; at 100.0 µM 24% | [9]; at 1.2 µM -6% | [9]; at 3.7 µM -3% | [9]; at 11.0 µM -3% | [9]; at 33.0 µM 1% | [9]; at 100.0 µM 2% | [10]; [16] 5% | [10]; [17] 7% | [10]; at 50.0 µM -19.2% | [11]; at 1.2 µM -1% | [11]; at 3.7 µM 3% | [11]; [16] 4% | [11]; at 11.0 µM 4% | [11]; at 33.0 µM 3% | [11]; [17] 23% | [11]; at 50.0 µM 18.1% | [11]; at 100.0 µM 1% | [14]; [16] 9% | [14]; [17] 46% | [14]; at 50.0 µM 6.8% | [15]; at 1.2 µM -5% | [15]; at 3.7 µM 6% | [15]; at 11.0 µM 11% | [15]; at 33.0 µM 10% | [15]; at 100.0 µM 52%

CC1(C)[C@@H]2CC[C@]1(C)[C@H](OC(=O)CSC#N)C2
inactive: [1]; at 1.2 µM 0% | [1]; at 3.7 µM 3% | [1]; at 11.0 µM 20% | [2]; at 1.2 µM 1% | [2]; at 3.7 µM 4% | [2]; at 11.0 µM 14% | [2]; at 33.0 µM 61% | [3]; at 1.2 µM -1% | [3]; at 3.7 µM 4% | [3]; at 11.0 µM 9% | [3]; at 33.0 µM 24% | [3]; at 100.0 µM 50% | [4]; at 1.2 µM 1% | [4]; at 3.7 µM 2% | [4]; at 11.0 µM 23% | [5]; at 1.2 µM 1% | [5]; at 3.7 µM 1% | [5]; [16] -5% | [5]; at 11.0 µM 20% | [5]; at 33.0 µM 68% | [6]; at 1.2 µM 4% | [6]; at 3.7 µM 8% | [6]; [16] 8% | [6]; at 11.0 µM 27% | [7]; at 1.2 µM -2% | [7]; at 3.7 µM -1% | [7]; at 11.0 µM 12% | [7]; at 33.0 µM 43% | [8]; [16] 28% | [9]; at 1.2 µM -3% | [9]; at 3.7 µM -1% | [9]; at 11.0 µM 1% | [9]; at 33.0 µM 47% | [10]; [16] 34% | [11]; at 1.2 µM 2% | [11]; at 3.7 µM 13% | [11]; [16] 14% | [11]; at 11.0 µM -19%
active: [1]; at 33.0 µM 83% | [1]; at 100.0 µM 95% | [2]; at 100.0 µM 96% | [4]; at 33.0 µM 90% | [4]; at 100.0 µM 98% | [5]; [17] 98% | [5]; at 50.0 µM 99% | [5]; at 100.0 µM 96% | [6]; at 33.0 µM 86% | [6]; [17] 98% | [6]; at 50.0 µM 98% | [6]; at 100.0 µM 97% | [7]; at 100.0 µM 97% | [8]; [17] 97% | [8]; at 50.0 µM 98.6% | [9]; at 100.0 µM 95% | [10]; [17] 91% | [10]; at 50.0 µM 94.8% | [11]; at 33.0 µM 81% | [11]; [17] 99% | [11]; at 50.0 µM 99% | [11]; at 100.0 µM 96%
